The record followed here is the OligoGym collection.

Targets include CYP4V2; CYP4A22; CYSLTR1.
Holding throughout (test): pooled miR-30 sensor sort-seq; sequence = guide strand
What all share (settings): shRNA
Note: reference of the scale not given here.

In the test with CYP4V2, TTCTTCTCGAATATCTTCATGA showed a sensor-assay potency score (higher = more potent) of -0.54.
In the test with CYP4A22, AAACATGAACGTGTCCACCTCA showed a sensor-assay potency score (higher = more potent) of -0.12.
In turn, TTTGGATTTCAACACAAGTCGT returned a sensor-assay potency score (higher = more potent) in the test with CYP4A22 of -1.17.
Still for that read-out and setting: then TTGGGTTGTGGTGAAGGCCATA, with -1.
In the test with CYSLTR1, TGACACATAATGCAAGACCAAA came in with a sensor-assay potency score (higher = more potent) of -1.62.
Sequence TGGCCCTCAAACATGAACGTGT gave a sensor-assay potency score (higher = more potent) with CYP4A22 of -0.767.
